Shown are actives, neighbours in structure and some others; about 1.2% of the full set was active somewhere.
mIDH1 inhibitor: blocks human mutant IDH1 R132H enzyme; O75874; IDH1-R132H enzyme, NADPH consumption, diaphorase/resazurin fluorescence; Potency, µM (series often up to 76.6 µM), inactives show at the highest dose activity change, negative = inhibition, most hits filed as inhibitors; 0.093% of 390,000 active; AID 602179; note: nearly all actives have a fitted effect of over 65% in size
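IDH1-R132H (0.5 ug/mL dispensed) in pH 7.5 Tris buffer was preincubated 30 min with compound, then given a substrate mix of 0.016 mM NADPH and 2 mM alpha-KG for 80 min at room temperature; remaining NADPH was read by diaphorase/resazurin fluorescence.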
TrxR1 substrate: is turned over as a substrate by rat TrxR1; purified TrxR1 substrate turnover, NADPH consumption readout; AID 588456; Potency, µM (top dose mostly 114 µM), for inactives: at the top dose activity change, negative = substrate turnover; O89049; 0.01% of 390,000 active; note: nearly all actives have a fitted effect of over 50% in size
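Rat TrxR1, dispensed at 90 nM, was prereduced with 400 uM NADPH (final) for 5 min at ~22 deg C, then incubated with compound 15 min before 400 uM selenite. A first-read NADPH fluorescence drop versus no-compound background flagged substrates.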
GLS inhibitor: inhibitors of human glutaminase (GLS) | Potency, µM (highest dose often 45.5 µM), for the others: top-dose activity change, negative = inhibition, usual class: inhibitors | GLS enzymatic activity, qHTS titration | O94925 | 0.21% of 410,000 active
Target sequence (O94925 whole entry, looked up): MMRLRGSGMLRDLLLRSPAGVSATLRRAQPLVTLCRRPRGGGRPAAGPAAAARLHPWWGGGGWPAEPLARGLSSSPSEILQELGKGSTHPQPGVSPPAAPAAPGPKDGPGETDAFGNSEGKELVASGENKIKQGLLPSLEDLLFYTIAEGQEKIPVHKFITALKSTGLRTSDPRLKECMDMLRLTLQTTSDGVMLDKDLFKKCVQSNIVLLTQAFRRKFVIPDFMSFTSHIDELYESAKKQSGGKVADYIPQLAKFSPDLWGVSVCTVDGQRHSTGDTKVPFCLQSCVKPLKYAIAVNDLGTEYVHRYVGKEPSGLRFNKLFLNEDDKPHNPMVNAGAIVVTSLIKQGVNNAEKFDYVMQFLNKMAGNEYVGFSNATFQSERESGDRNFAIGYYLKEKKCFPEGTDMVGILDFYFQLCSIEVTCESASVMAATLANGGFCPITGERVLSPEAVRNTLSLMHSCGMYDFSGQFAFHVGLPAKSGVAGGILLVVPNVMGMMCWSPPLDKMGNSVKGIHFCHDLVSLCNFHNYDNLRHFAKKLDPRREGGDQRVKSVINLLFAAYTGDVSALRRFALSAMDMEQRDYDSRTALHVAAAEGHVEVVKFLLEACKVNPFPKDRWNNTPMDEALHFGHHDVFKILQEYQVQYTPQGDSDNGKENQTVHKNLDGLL
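Coupled fluorescence readout: glutamate oxidase/HRP/Amplex Red detect glutamate formed by hKGA from L-glutamine (1 mM solution added). Buffer 45 mM KH2PO4 pH 8.2, 0.02% Tween-20; reads at t0 and 30 min RT.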
rTrxR1 inhibitor: rat TrxR1 inhibition. O89049. recombinant rTrxR1, NADPH fluorescence consumption, selenite substrate. Potency, µM (doses to about 114 µM), for inactives: at the top dose activity change, negative = inhibition, actives largely listed as inhibitors. 1% of 390,000 active. AID 588453; note: nearly all actives have a fitted effect of over 65% in size
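Rat TrxR1 (90 nM in the dispensed reagent) was pre-reduced with 400 uM NADPH for 5 min at room temperature, then incubated with compound for 15 min. After 400 uM selenite was added, NADPH fluorescence (Ex 340/Em 450 nm) was followed for 8 min.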
An asterisk follows results filed as active; ? = inconclusive; nt = no result shown; [ ] = another dose, or the depositor's remark. Calls come from the whole dose curve; as a rule, active = well fitted curve in the direction sought with a large enough effect; inconclusive = small, poorly fitted or top-dose-only effect, or another doubt; inactive = no such curve, though single readings can be large; an effect the other way counts as inactive or inconclusive. % is set by controls: 0 for no effect and ±100 for the full control effect; potency is the fitted concentration of half-maximal effect.

SMILES	mIDH1 inhibitor	TrxR1 substrate	GLS inhibitor	rTrxR1 inhibitor
CSc1ncc(Cl)c(C(=O)Nc2ccc(C)c(C)c2)n1	10%	4%	-1%	23%
COc1cc(N=c2c([N+](=O)[O-])nn(-c3ccc4c(c3)OCCO4)n2O)cc(OC)c1	8%	-12%	15%	-21%
COC(=O)N1C(=O)[C@](c2ccc(Cl)cc2)(C(C)C)N1C(=O)OC	12%	4%	3%	7.9µM*
Clc1nc(CN2CCCCC2)nc2sc3c(c12)CCCC3	-5%	11%	0%	4µM*
O=C(COc1ccc2cc(-c3ccccc3)c(=O)oc2c1)NCC1CCC(C(=O)O)CC1 (stereo not drawn)	-1%	892%	12%	32µM*
CC(C)(S)C(=O)NC(CS)C(=O)O (stereo not drawn)	nt	nt	-1%	nt
O=C(C[C@H]1C(=O)N(C2CCCCC2)C[C@@H]1c1ccccc1)Nc1ccc(Br)cc1	-1%	nt	-6%	nt
CNc1ccc(C(=O)Oc2cc(O/N=[N+](\[O-])N(C)C)c([N+](=O)[O-])cc2[N+](=O)[O-])cc1	nt	-25%	nt	25µM*
Cc1cc(C)c2nc(N3CCCN(C(=O)c4ccco4)CC3)c(C#N)cc2c1	0%	23%	nt	10µM*
CC[N+](CC)(CC)c1ccc(/C=C/c2ccc3ccccc3n2)cc1	nt	-2%	nt	-9%
CC(=O)c1cccc(OCC(=O)N(C)CC(=O)NCc2ccco2)c1	1%	4%	13µM*	?
CC[n+]1c(/C=C/C=C2/N(C)c3ccccc3C2(C)C)sc2ccccc21	nt	8%[57.1 µM]	nt	8%[57.1 µM]
COc1ccc(Cl)cc1Nc1ncnc2c1nc1n2CCCC1	-3%	0%	-2%	11%
COc1cc2c(cc1OC)CN(CCOc1ccc(Br)cc1)CC2	-2%	-3%	2%	15%
CCCCCCCCCCCC[N+](C)(C)Cc1ccccc1	nt	nt	7%	nt
COC(=O)c1cccc(Cn2c(Cl)c(/C=N/NC(=O)c3ccccc3Cl)sc2=O)c1	6%	-6%	2%	?
O=C1C2C(C(=O)N1/N=C/c1ccc(N3CCCCC3)o1)C1C=CC2C12CC2 (stereo not drawn)	-1%	-3%	21%	25µM*
CCCCN1CCC2C=CCC(C(=O)O)C2C1=O (stereo not drawn)	nt	1%	nt	9%
ClC(Cl)(Cl)c1nc2ccccc2n2nncc12	-6%	-1%	11µM*	31%
O=C(O)C1Nc2c(O)cccc2C2C=CCC12 (stereo not drawn)	4%	-8%	13µM*	35µM*
Cc1oc2ncn(C)c(=O)c2c1C(=O)Nc1ccccn1	-9%	-6%	-8%	-8%
COc1ccc2cc(C3CC(c4ccco4)=NN3S(C)(=O)=O)c(Cl)nc2c1 (stereo not drawn)	0%	1%	-8%	50µM*
CCc1ccc(NC(=O)C(C)Sc2nc(-c3ccco3)c(C#N)c(=O)[nH]2)cc1 (stereo not drawn)	-2%	5%	20µM*	18µM*
Cc1cc[n+](CCC2CCCCC2)c2ccccc12	nt	16%	nt	22%
O=[N+]([O-])c1ccc(N2CCN(c3ccccc3Cl)CC2)cn1	11%	-3%	-9%	-1%
SMILES	mIDH1 inhibitor	TrxR1 substrate	GLS inhibitor	rTrxR1 inhibitor
Cc1ccc(N(C(=O)CCl)C(C(=O)NC2CCCCC2)c2cccnc2)cc1C (stereo not drawn)	-8%	-4%	20%	10µM*
Cc1cc(C)cc(C(=O)N/N=C/c2ccoc2)c1	4%	10%	2%	5%
O=C(NC1CCCC1)C(c1ccc(F)cc1)N(C(=O)c1csnn1)c1ccccc1 (stereo not drawn)	-5%	-17%[57.1 µM]	-5%	19%[57.1 µM]
CCOc1ccc2c(c1)c(=O)c(S(=O)(=O)c1ccccc1)cn2CC(=O)Nc1ccccc1OC	-2%	-4%	0%	-13%
Cc1ccc(OCCNC(=O)/C=C/c2ccccc2)cc1C	9%	-6%	-9%	-3%
O=C(NCc1ccco1)C1CC(c2ccccc2O)=NO1 (stereo not drawn)	2%	4%[57.1 µM]	-1%	6%[57.1 µM]
COC(=O)N1C(=O)[C@@](c2ccc(OC)cc2)(C(C)C)N1C(=O)OC	-5%	4%[57.1 µM]	6%	28µM*
C=CCN(CC=C)c1ccc(/C=C/c2ccnc3ccccc23)cc1	nt	-16%	nt	-10%
Cc1ccc(CNC(=O)CCC2CCCN(C(=O)c3ccc4c(c3)OCO4)C2)o1 (stereo not drawn)	3%	-4%	0%	71µM*
CCOc1ccccc1-c1c2cc(O)c(=O)cc-2oc2cc(O)c(O)cc12	13µM*	-18%	?	?
O=[N+]([O-])c1ccc(O/N=[N+](\[O-])N2CCCCC2)c([N+](=O)[O-])c1	nt	-11%	nt	22µM*
Cc1nn2c(-c3ccco3)nnc2c2ccccc12	3%	-9%	nt	79µM*
COC(=O)C1C2C=CC3(CN(Cc4ccco4)C(=O)C13)O2 (stereo not drawn)	2%	4%[57.1 µM]	-5%	?
CN1C[C@H]2c3ccccc3Oc3ccc(Cl)cc3[C@@H]2C1	nt	nt	7%	nt
COc1ccc(C(=O)OCC(=O)N2CCc3ccccc3C2)cc1OC	7%	-3%	-11%	-1%
COc1ccc(C=C2C(=O)OC(C)(C)OC2=O)cc1OC	16%	5%[57.1 µM]	2%	?
O=S(=O)(CCSc1nc2ccccc2o1)c1nc2ccccc2s1	9%	3%[57.1 µM]	-2%	1.1µM*
Cn1c(/C(C#N)=C/c2ccc(C(F)(F)F)cc2)nc2ccccc21	nt	0%	-4%	-27%
O=C(O)/C=C/C(=O)c1c(-c2ccccc2)[nH]c2ccccc12	8%	-7%	-1%	45µM*
COc1ccc(NC(=S)N=Nc2c(O)[nH]c3ccccc23)cc1	-3%	-8%	5%	-1%
Cc1ccc(/C=C2/C(=O)c3ccc(C(=O)O)cc3C2=O)o1	7%	4%[57.1 µM]	197%	?
COc1cc(CNc2cccc(F)c2)cc(Br)c1O	-2%	-1%[57.1 µM]	9%	13µM*
Cc1ccc2c(c1C)-c1c(ccc(C)c1C)C(=O)C2=O	12%	45µM*	-7%	?
O=C(/C=C/c1ccco1)NC(=S)Nc1ccc(N2CCCC2)cc1	3%	-18%	-7%	50µM*
Cc1ccnc(NC(c2ccccc2)c2ccc3cccnc3c2O)c1 (stereo not drawn)	-1%	9%[57.1 µM]	17%	-77%[57.1 µM]
Cc1cc(C)cc(NC(=O)CSc2ccc(-c3ccco3)nn2)c1	11%	10%[57.1 µM]	-7%	-59%
COc1ccc(C(=O)N(Cc2ccco2)Cc2cccs2)c(O)c1	0%	3%	13%	-10%
Cc1ccc(N2C(=O)C3C4C=CC(CNC(=S)Nc5ccc(Cl)cc5)(O4)C3C2=O)cc1 (stereo not drawn)	-4%	-2%	-7%	28µM*
COc1cccc(CNc2ccc3[nH]c(=O)[nH]c3c2)c1OCc1ccccc1	16%	-6%[57.1 µM]	16µM*	0%[57.1 µM]
